Data reported in ChEMBL document CHEMBL3988442, “University of Dundee, Small-Polar-MMV Screening Library” (2021).
About 1,200 (3.2%) of roughly 38,000 compounds showed an effect of 50% or more. The median lay at about -58%. Shown is part of a subset that was picked to be rich in strong results.

Test system: Plasmodium falciparum
Test: Calibr Malaria Delayed Death Assay SOP
Assay type: functional, organism-based
Design: scale not given: in the data most compounds retested in dose-response had high values
Conditions: concentration 4.99e-06 (unit not given; other assays of the set use mol/L)

Compound	Percent Effect [%]
Fc1ccc(CN2CCC3(CC2)CCN(Cc2nccs2)CC3)cc1.O=C(O)C(F)(F)F.O=C(O)C(F)(F)F	86.13
CCN1Cc2ccccc2CC2(CCN(CC(=O)O)CC2)C1=O.O=C(O)C(F)(F)F	-102.3
CC(C)COC[C@H]1CC[C@H]2[C@H](CCN2C(=O)c2ccncc2F)O1.O=C(O)C(F)(F)F	-129.5
Cc1nc(C)n(C2CCCN(C(=O)c3cn4cccnc4n3)C2)n1 (centres undefined)	-31.26
Cc1nn(C)c(C)c1CCC(=O)N1CCc2sccc2C1	-11.91
NC(=O)CN1CCC(NCc2cc(C(F)(F)F)ccc2Cl)CC1	-47.52
Cc1nc2c(c(NCc3nc4ccccc4s3)n1)CCNCC2	71.13
O=C(O)C(F)(F)F.O=C(O)C(F)(F)F.c1ccc(COC[C@@H]2CCC[C@]23CN(Cc2nccs2)CCO3)nc1	-24.57
Cc1nc(C)n(CC2CCCN2Cc2ncc(C(C)(C)C)o2)n1 (centres undefined)	60.71
CO[C@H]1CCN(Cc2cccs2)[C@@H]2CN(Cc3ccncc3)C[C@H]12.O=C(O)C(F)(F)F.O=C(O)C(F)(F)F.O=C(O)C(F)(F)F	59.98
CCc1[nH]c2c(CNc3cc(C)nc(NC)n3)cc(C)cc2c1C	84.97
Cc1cc(C(=O)N2CCCC(c3cc(C(F)(F)F)[nH]n3)C2)[nH]n1 (centres undefined)	-117
Cc1nc(CN2CCc3cnc(C(C)C)nc3C2)oc1C	-83.71
O=C(NCc1ccco1)[C@H]1C[C@H]2OCC[C@H]2N(C(=O)c2ccnnc2)C1	-30.68
COCC(=O)Nc1ccc2c(c1)C1(CCOCC1)CN2CCF.O=C(O)C(F)(F)F	-73.75
O=C(Nc1cccc(OCc2ccc(F)cc2)c1)C1COCCO1 (centres undefined)	-50.82
O=C(Nc1cccnc1-n1cc(Cl)cn1)C1CCCCC1	-29.97
COCCn1ccnc1C1CCCN(c2ncnc3c(C)csc23)C1 (centres undefined)	-130.5
CCCNCc1ncc(C)c(OC)c1C	-91.87
NC(=O)Cn1cnc2nc3n(c2c1=O)CCC3	-106.4
CN(C)CCN1CCN(Cc2cccc(C#N)c2)Cc2cccnc21.O=C(O)C(F)(F)F.O=C(O)C(F)(F)F.O=C(O)C(F)(F)F	65.04
O=C(CN1C[C@H]2CC[C@@H]1CN(Cc1ccccn1)C2)Nc1ccccc1	82.97
FC1(F)CCNCC12CCN(c1cccnc1)C2.O=C(O)C(F)(F)F.O=C(O)C(F)(F)F (centres undefined)	64.81
O=C([C@@H]1CCO[C@@H]2CCN(CC3CC3)C[C@H]21)N1CCCCO1	-73.92

Compound	Percent Effect [%]
CC1(C)CN(C(CNS(N)(=O)=O)c2ccc(Cl)cc2)CCO1 (centres undefined)	-0.7806
CC(C)CN1CCCC1c1ccc(C(=O)Nc2cc[nH]n2)s1 (centres undefined)	42.59
O=S(=O)(c1cc(F)ccc1F)N1CCCC1c1ccco1 (centres undefined)	-139.7
NC(=O)CN1CCC(OCc2ccc(Cl)c(Cl)c2)CC1	33.26
O=C(O)C(F)(F)F.O=C(O)C(F)(F)F.O=C(c1cccnc1)N1CCN2C[C@H](OCc3ccccc3)C[C@H]2C1	-25.13
COc1ccc(C)cc1CN1CCN(Cc2nccn2C)CC1	-87.98
O=C(C1CNCCO1)N1CCC(c2cc(N3CCCC3)ncn2)CC1 (centres undefined)	-72.24
O=C1CC(c2cccnc2)c2c(sc3c2CCCC3)N1 (centres undefined)	28.11
O=C1NCC2(CCCN(Cc3ccccc3OCCO)C2)O1 (centres undefined)	-55.51
Cc1cccc(-n2cc(CNc3ncnc4c3CCNCC4)cn2)c1	12.81
O=C(c1csc(C2CC2)n1)N1CCCCC1Cn1cccn1 (centres undefined)	-84.46
CO[C@@H]1CC[C@H]2[C@H]1OCCN2C(=O)C1CCOCC1	-57.64
O=C(O)c1cccc(N2CCC(Oc3cccc(F)c3)CC2)n1	-36.51
Cc1ccccc1CN1CCC2(CCCN2C(=O)C(C)C)CC1	-62.94
COc1ccc(CNc2nc(N3CCOCC3)ns2)cc1	-61.76
CN1CC2(CCN(c3ncnc4c3CCNC4)CC2)OC1=O	-26.92
COCCCNC(=O)c1ccn(-c2ccc3ccccn23)n1	-7.182
Cc1ccoc1C(=O)NC1CCN(Cc2ccccc2F)CC1	-117.1
CN(CC1CCCN1C)c1nccc(C2CCCC2)n1 (centres undefined)	7.396
CN1CCn2c(-c3cnn(C)c3)cnc2C12CCN(CC1CC1)CC2.O=C(O)C(F)(F)F.O=C(O)C(F)(F)F.O=C(O)C(F)(F)F	-83.71
Cc1oc(-c2nc(C#N)c(N(C)C)o2)cc1S(=O)(=O)N1CCCCCC1	-117.8
Cc1ccc(CN2CC[C@H]3CO[C@H](CN(C)Cc4ccco4)[C@H]3C2)s1.O=C(O)C(F)(F)F.O=C(O)C(F)(F)F	57.63
Cc1cnc(NC(=O)CSC2CCc3ccccc3NC2=O)s1 (centres undefined)	-9.765
CCOc1ccccc1CN(CC)Cc1ccc(S(C)(=O)=O)cc1	-21.06

Compound	Percent Effect [%]
CC(NCc1ccccn1)c1cc2c(cc1Br)OCCO2 (centres undefined)	22.3
O=C(CCc1cccs1)Nc1ccnn1C1CCS(=O)(=O)C1 (centres undefined)	-51.38
CCc1ccc(OCC(O)CN2CCN(CC)CC2)cc1 (centres undefined)	-62.39
Cc1nnc(CN2CCN(Cc3nccn3C)CC2)n1C	-20.51
OCC1(Cc2cccc(Cl)c2)CCCN(c2ncccn2)C1 (centres undefined)	-87.85
CN(C)C(=O)CO[C@H]1CN(Cc2ccoc2)[C@@H]2COC[C@H]12.O=C(O)C(F)(F)F	-8.838
CC(C)n1ccnc1C1CCCN(Cc2ccc(F)c(F)c2)C1 (centres undefined)	8.859
O=S(=O)(NCC(c1ccsc1)N1CCCCCC1)c1cccs1 (centres undefined)	84.95
N#CC1COCCN1C(=O)c1ccc2[nH]cnc2c1 (centres undefined)	-106.6
COc1ccc(S(=O)(=O)NCCn2cnc(C)cc2=O)cc1C	-119.1
Cn1cc(N2CC3(CCN(Cc4ccccc4)CC3)OCC2=O)cn1.O=C(O)C(F)(F)F	-75.76
O=C(C(CNCc1cccc(O)c1)c1ccccc1)N1CCOCC1 (centres undefined)	-54.71
CC(=O)Nc1nc(C2CCN(C(=O)c3cncs3)CC2)cs1	38.41
CC(C)(C)c1n[nH]c(C2CN(C(=O)Cn3ccccc3=O)CCO2)n1 (centres undefined)	-54.87
Cc1csc(C2CCCCN2C(=O)COCc2nc(C)no2)n1 (centres undefined)	-74.6
CN1C(=O)C[C@H]2[C@H]1CCN2Cc1cccc(C#N)c1.O=C(O)C(F)(F)F	-78.57
CCS(=O)(=O)N1CCC2(CCN(Cc3nccs3)CC2)CC1.O=C(O)C(F)(F)F	-47.71
COc1cc(C2CC(=O)Nc3c2c(=O)[nH]n3C2CCCCC2)ccc1O (centres undefined)	-62.17
O=C(Nc1cccnc1)N(Cc1ccccc1)C1CC1	-66.01
CC(C)Nc1nc(N2CCCC2)nc2c1CN(c1ncc(F)cn1)CC2	23.23
OC(CN1CCOCC1)c1cc(Cl)ccc1Cl (centres undefined)	-41.91
Cc1n[nH]c(C)c1-c1cc(-c2cc[nH]c2)nc(N)c1C#N	-97.75
Cc1nc(NC(=O)C(C)n2ncc(Br)c2C)sc1C (centres undefined)	-53.19
CC(C)(C)CNC(=O)c1ccc(C(=O)O)cc1	-149.2

Compound	Percent Effect [%]
O=C1N(Cc2ccc(F)c(F)c2)CCCC1(O)CNCC1CCCCC1 (centres undefined)	73.06
O=C1CC(N2CCN(c3ccc(F)cc3)CC2)C(=O)N1Cc1cccs1 (centres undefined)	-39.99
CNc1nnc(SCc2nnc(C(C)(C)C)o2)s1	-74.95
CC[C@H]1CN2CC[C@H]1C[C@@H]2CNC(=O)c1ccco1	-30.73
C1CCC(CO[C@@H]2CC[C@H]3[C@H]2OCCN3CC2CCOCC2)C1.O=C(O)C(F)(F)F	-55.18
CCN(CC1CN(Cc2ncc(C)o2)CCO1)c1cccnn1 (centres undefined)	-35.01
Cc1cc(C)nc(NC2CCC(=O)N(C)C2)n1 (centres undefined)	-38.75
CCOc1ccccc1N(C)Cc1nccn1C	20.26
CSCc1cc(F)ccc1CNCc1cccc(O)c1	72.86
O=C(C[C@@H]1COC[C@H]2CN(Cc3cccnc3)C[C@@H]12)NCC1CC1.O=C(O)C(F)(F)F.O=C(O)C(F)(F)F	-77.98
COc1ccccc1CNC(=O)N1CCN(Cc2cc(C)on2)CC1	-4.63
CCN1Cc2ccccc2N(C(=O)C2CCC2)CCC1=O	-10.23
CC(C)c1nsc(N2CCC(OCCN3CCOCC3)CC2)n1	-47.66
CO[C@@H]1CN(c2ccccc2)S(=O)(=O)[C@@]12CCNC2	-24.96
CCn1nc2c(cc1=O)CN(c1ncnc3sccc13)CC2	2.158
Cc1cc(S(=O)(=O)NCC2CNCCOC2)c(C)cc1Cl (centres undefined)	75.13
CC(C)N(CCNC(=O)c1[nH]nc2ccc(I)cc12)C(C)C	86.77
O=C(NCC1CC1)[C@@H]1CC[C@@H]2[C@@H](CCN2Cc2ccc(F)c(F)c2)O1.O=C(O)C(F)(F)F	-53.52
CCn1ccnc1CN1CCCC1C(=O)Nc1nccs1 (centres undefined)	84.6
CC(=O)N1CCCn2nc(CNS(=O)(=O)N(C)C(C)C)cc2C1	-134.1
COCCC1(CNC(=O)Nc2ccnc(C)c2)CCCC1	72.21
CCc1nnc(SCc2cc(=O)n3c4c(sc3n2)CCCC4)[nH]1	-134.4
